Test results from PubChem BioAssay (Tox21).
Inconclusive results are not listed. The source made the active and inactive calls. Unless noted, calls come from the whole dose curve.

What was measured:
[1] = Nuclear factor erythroid 2-related factor 2/antioxidant responsive element (Nrf2/ARE) small molecule agonists: qHTS cell viability counter screen in human keratinocytes (AID 1919968; active = well fitted curve in the direction sought with a large enough effect in the repeat runs; an effect the other way counts as inactive or inconclusive; note: nearly all actives have a fitted effect of over 55% in size)
Method in brief: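 Seed 1,500 KeratinoSens cells per well, then incubate 5 h at 37 C/5% CO2. Add compounds in DMSO and incubate 23 h. Add CellTiter-Fluor, wait 1 h and read fluorescence.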

[2] = Nuclear factor erythroid 2-related factor 2/antioxidant responsive element (Nrf2/ARE) small molecule agonists: luciferase reporter gene qHTS assay in human keratinocytes (AID 1919969); note: nearly all actives have a fitted effect of over 35% in size
[3] = molecular target: Gonadotropin-releasing hormone receptor (Homo sapiens) (UniProt P30968); assay: Human gonadotropin-releasing hormone receptor (GnRHR) small molecule agonists, calcium flux assay in GnRHR-HEK293 cells (AID 1920063); note: nearly all actives have a fitted effect of over 35% in size
Chain of Gonadotropin-releasing hormone receptor (Homo sapiens) (P30968 whole entry, looked up): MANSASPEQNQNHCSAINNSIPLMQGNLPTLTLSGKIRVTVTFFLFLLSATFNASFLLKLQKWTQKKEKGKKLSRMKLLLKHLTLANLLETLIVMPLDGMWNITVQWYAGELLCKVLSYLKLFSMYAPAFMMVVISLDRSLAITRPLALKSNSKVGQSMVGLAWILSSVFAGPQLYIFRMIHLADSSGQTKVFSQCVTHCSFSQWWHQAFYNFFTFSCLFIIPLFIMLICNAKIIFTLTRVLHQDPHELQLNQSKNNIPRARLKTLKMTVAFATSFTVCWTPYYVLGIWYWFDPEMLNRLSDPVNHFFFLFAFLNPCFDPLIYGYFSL
Method in brief: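 Cells: HEK293 stably expressing human GnRHR. Steps: overnight (18 h) culture, 1 h calcium dye loading at 37 C, compound addition, kinetic fluorescence read at 480/540 nm. Each compound tested at 15 concentrations in triplicate.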

[4] = molecular target: KiSS-1 receptor (Homo sapiens) (UniProt Q969F8); assay: Human kisspeptin (KISS1R) small molecule agonists, calcium flux assay in KISS1R-HEK293 cells (AID 1920064; active = well fitted curve in the direction sought with a large enough effect in the repeat runs; an effect the other way counts as inactive or inconclusive)
Chain of KiSS-1 receptor (Homo sapiens) (Q969F8 whole entry, looked up): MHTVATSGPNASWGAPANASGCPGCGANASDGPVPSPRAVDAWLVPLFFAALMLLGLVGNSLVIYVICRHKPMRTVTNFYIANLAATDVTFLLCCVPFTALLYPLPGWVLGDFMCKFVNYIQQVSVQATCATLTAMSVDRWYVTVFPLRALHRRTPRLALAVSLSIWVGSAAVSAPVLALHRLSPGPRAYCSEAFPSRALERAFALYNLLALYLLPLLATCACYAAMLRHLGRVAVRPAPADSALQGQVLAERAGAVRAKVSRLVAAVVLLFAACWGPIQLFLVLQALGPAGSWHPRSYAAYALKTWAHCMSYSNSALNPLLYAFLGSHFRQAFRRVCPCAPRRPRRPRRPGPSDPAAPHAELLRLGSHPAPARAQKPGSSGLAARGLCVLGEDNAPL
Method in brief: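 Cells plated and incubated 18 h; dye added, 1 h at 37 C; compounds in DMSO pinned in; signal read at 480/540 nm every second for 3 min. Each compound tested at 15 concentrations in triplicate.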

[5] = p53 small molecule agonists, cell-based qHTS assay with human liver microsomes (AID 1963577)
Method in brief: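 Cells carrying a p53-responsive bla reporter were rested 5 h (37 C, 5% CO2) before compound transfer. Human liver microsomes plus NADPH, 0.5 mg/mL final apiece, supplied metabolism during the 16 h 37 C exposure.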

[6] = p53 small molecule agonists, cell-based qHTS assay with rat liver microsomes (AID 1963578)
Method in brief: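 Fluorescence from a beta-lactamase reporter under a p53 response element was measured after cells had been incubated 16 h at 37 C with test compound and rat liver microsomes plus NADPH (0.5 mg/mL final each).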

[7] = p53 small molecule agonists, cell-based qHTS assay with human liver microsomes: qHTS cell viability counter screen (AID 1963579); note: nearly all actives have a fitted effect of over 45% in size
Method in brief: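 Seed p53RE-bla cells at 4,000 per well; incubate 5 h at 37 C; add compound, human liver microsomes and NADPH; incubate 16 h at 37 C; add CellTiter-Glo; after 30 min at room temperature, read luminescence.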

[8] = p53 small molecule agonists, cell-based qHTS assay with rat liver microsomes: qHTS cell viability counter screen (AID 1963580); note: nearly all actives have a fitted effect of over 45% in size
Method in brief: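 HCT-116 p53RE-bla, 4,000 cells/well, 5 h pre-incubation; cpd + rat liver microsomes 0.5 mg/mL + NADPH 0.5 mg/mL (final); 16 h, 37 C; CellTiter-Glo, 30 min RT; luminescence.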

[9] = p53 small molecule agonists, cell-based qHTS assay: qHTS cell viability counter screen (AID 1963581); note: nearly all actives have a fitted effect of over 45% in size
Method in brief: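 Cells: HCT-116 with p53 response element-driven beta-lactamase. Treatment: 16 h, 37 C, compounds in DMSO. Read: CellTiter-Glo luminescence after 30 min RT.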

[10] = p53 small molecule agonists, cell-based qHTS assay (AID 1963582; active = well fitted activation curve with a large enough effect in the signal ratio in the repeat runs, not every such curve was filed as active; the % refers to the signal ratio)
Method in brief: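 Quantitative HTS in p53RE-bla cells: after a 5 h settling period, compounds delivered in DMSO were left on cells for 16 h at 37 C, and reporter induction was measured as fluorescence following 2 h substrate loading.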

[11] = molecular target: 5-hydroxytryptamine receptor 2A (Homo sapiens) (UniProt P28223); assay: 5-hydroxytryptamine receptor 2A (HTR2A) small molecule antagonists, cell-based qHTS assay (AID 1963586); note: nearly all actives have a fitted effect of over 45% in size
Chain of 5-hydroxytryptamine receptor 2A (Homo sapiens) (P28223 whole entry, looked up): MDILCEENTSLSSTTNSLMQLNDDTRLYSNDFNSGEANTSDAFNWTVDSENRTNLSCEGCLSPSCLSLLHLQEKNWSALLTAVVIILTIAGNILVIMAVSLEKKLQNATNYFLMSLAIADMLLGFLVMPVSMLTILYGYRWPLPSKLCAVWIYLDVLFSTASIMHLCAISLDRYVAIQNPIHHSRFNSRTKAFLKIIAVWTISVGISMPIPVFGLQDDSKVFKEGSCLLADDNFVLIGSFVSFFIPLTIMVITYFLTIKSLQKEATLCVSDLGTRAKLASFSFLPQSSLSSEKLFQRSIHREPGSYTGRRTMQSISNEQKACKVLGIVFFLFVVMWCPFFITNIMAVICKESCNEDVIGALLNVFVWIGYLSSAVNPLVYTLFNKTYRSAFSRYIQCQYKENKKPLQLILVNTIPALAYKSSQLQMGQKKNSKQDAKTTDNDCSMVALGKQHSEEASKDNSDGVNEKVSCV
Method in brief: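 Antagonist-mode intracellular calcium assay: DOI (4 nM) added after 5 min compound pre-incubation at room temperature to dye-loaded HTR2A-CHO cells. Fluorescence followed for 3 min, sampled every second.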

[12] = molecular target: 5-hydroxytryptamine receptor 2A (Homo sapiens) (UniProt P28223); assay: 5-hydroxytryptamine receptor 2A (HTR2A) small molecule agonists, cell-based qHTS assay (AID 1963587); note: nearly all actives have a fitted effect of over 30% in size
Method in brief: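 Kinetic calcium-flux fluorescence (2 min, 1 sec intervals) after compound addition in agonist mode. HTR2A-CHO cells were cultured 18 h, then dye-loaded 1 h at 37 C.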

[13] = molecular target: Muscarinic acetylcholine receptor M1 (Homo sapiens) (UniProt P11229); assay: Cholinergic receptor muscarinic 1 (CHRM1) small molecule antagonists, cell-based qHTS assay (AID 1963588); note: nearly all actives have a fitted effect of over 40% in size
Chain of Muscarinic acetylcholine receptor M1 (Homo sapiens) (P11229 whole entry, looked up): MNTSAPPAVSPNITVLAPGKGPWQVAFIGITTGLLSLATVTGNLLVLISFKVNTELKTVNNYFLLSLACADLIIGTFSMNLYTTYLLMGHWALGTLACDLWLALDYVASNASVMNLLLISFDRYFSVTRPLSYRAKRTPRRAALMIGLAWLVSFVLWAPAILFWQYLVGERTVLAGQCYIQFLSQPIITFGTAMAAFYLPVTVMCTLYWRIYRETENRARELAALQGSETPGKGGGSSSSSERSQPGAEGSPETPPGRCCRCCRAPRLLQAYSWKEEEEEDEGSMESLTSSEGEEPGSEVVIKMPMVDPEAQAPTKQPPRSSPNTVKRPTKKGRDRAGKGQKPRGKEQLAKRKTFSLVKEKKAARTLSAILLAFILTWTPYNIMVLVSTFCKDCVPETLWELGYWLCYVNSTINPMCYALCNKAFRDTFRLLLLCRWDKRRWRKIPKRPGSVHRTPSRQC
Method in brief: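 CHRM1-CHO calcium-flux assay, antagonist mode. Cells were seeded 18 h, dye-loaded 1 h at 37 C and given compound for 5 min at RT, then acetylcholine was added at 50nM. FDSS fluorescence was read 3 min; 15 concentrations, three runs.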

[14] = molecular target: Muscarinic acetylcholine receptor M1 (Homo sapiens) (UniProt P11229); assay: Cholinergic receptor muscarinic 1 (CHRM1) small molecule agonists, cell-based qHTS assay (AID 1963589); note: nearly all actives have a fitted effect of over 35% in size
Method in brief: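 Agonist-mode qHTS in CHO cells stably carrying human muscarinic M1. Intracellular calcium is tracked by fluorescence every second after compound transfer; each compound runs at 15 concentrations in three independent runs.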

[15] = cAMP Responsive Elements (CRE) small molecule agonists, cell-based qHTS assay (AID 1963590)
Method in brief: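 Agonist mode qHTS in CRE-bla HEK 293T cells: compounds dosed from DMSO for 3 h at 37 C/5% CO2, followed by LiveBLAzer B/G FRET substrate for 2 h at room temperature.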

[16] = cAMP Responsive Elements (CRE) small molecule antagonists, cell-based qHTS assay (AID 1963591; active = well fitted inhibition curve with a large enough effect in the signal ratio in the repeat runs, not every such curve was filed as active; the % refers to the signal ratio)
Method in brief: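 Antagonist mode: test compounds are co-incubated with the adenylyl cyclase activator NKH477 (0.25 uM final) on CRE-bla HEK293T cells for 3 h at 37 °C, followed by LiveBLAzer substrate loading.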

[17] = molecular target: Beta-2 adrenergic receptor (Homo sapiens) (UniProt P07550); assay: Adrenergic beta2 receptor (ADRB2) small molecule antagonists, cell-based qHTS assay (AID 1963592); note: series mostly up to about 92 µM; nearly all actives have a fitted effect of over 50% in size
Chain of Beta-2 adrenergic receptor (Homo sapiens) (P07550 whole entry, looked up): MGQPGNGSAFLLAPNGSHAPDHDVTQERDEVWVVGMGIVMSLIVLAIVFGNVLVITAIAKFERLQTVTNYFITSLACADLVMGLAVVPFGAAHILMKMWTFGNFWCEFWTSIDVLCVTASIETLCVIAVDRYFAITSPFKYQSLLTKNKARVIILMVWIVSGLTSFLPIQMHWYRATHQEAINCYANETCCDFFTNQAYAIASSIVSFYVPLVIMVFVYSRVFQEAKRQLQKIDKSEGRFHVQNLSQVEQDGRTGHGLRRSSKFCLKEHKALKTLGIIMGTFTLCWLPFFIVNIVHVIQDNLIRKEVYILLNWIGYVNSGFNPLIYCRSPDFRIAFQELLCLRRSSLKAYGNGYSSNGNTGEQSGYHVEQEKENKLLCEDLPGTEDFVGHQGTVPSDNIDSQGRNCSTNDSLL
Method in brief: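 Cells (CHO, stable ADRB2 overexpression) incubated 18-20hr at 37C; compounds added from DMSO; agonist mix (1nM isoproterenol, 100uM IBMX, 25uM Ro-20-1724) added; 0.5hr RT; d2-cAMP and anti-cAMP-cryptate added; 1hr RT; 665/615 nm read.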

[18] = molecular target: D(2) dopamine receptor (Homo sapiens) (UniProt P14416); assay: Dopamine D2 receptor (DRD2) small molecule agonists, cell-based qHTS assay (AID 1963594); note: nearly all actives have a fitted effect of over 35% in size
Chain of D(2) dopamine receptor (Homo sapiens) (P14416 whole entry, looked up): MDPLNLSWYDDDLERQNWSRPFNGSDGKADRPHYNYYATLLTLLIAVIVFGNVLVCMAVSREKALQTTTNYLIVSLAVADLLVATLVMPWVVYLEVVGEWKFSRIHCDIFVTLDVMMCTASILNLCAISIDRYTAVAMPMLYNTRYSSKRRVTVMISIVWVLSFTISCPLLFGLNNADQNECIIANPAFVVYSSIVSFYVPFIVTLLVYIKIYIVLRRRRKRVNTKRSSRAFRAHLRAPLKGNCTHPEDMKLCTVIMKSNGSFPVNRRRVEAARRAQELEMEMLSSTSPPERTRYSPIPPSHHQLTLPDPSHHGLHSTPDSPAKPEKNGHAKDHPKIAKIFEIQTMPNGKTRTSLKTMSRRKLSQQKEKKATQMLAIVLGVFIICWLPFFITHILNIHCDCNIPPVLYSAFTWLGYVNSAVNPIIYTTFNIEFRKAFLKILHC
Method in brief: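 cAMP accumulation in DRD2-HEK293 cells measured by HTRF after 1 h detection; compounds added 10 min before NKH477 (200nM […]) forskolin-analogue stimulation, 30 min at room temperature, with Ro20-1724 present at 0.1 mM final.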

[19] = molecular target: D(2) dopamine receptor (Homo sapiens) (UniProt P14416); assay: Dopamine D2 receptor (DRD2) small molecule antagonists, cell-based qHTS assay (AID 1963595; active = well fitted inhibition curve with a large enough effect in the signal ratio in the repeat runs, with a control signal flat; the % refers to the signal ratio)
Method in brief: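 HTRF cAMP read-out at 665 and 620 nm emission (340 nm excitation). Antagonist mode: compounds were tested against 12 nM quinpirole in DRD2-HEK293 cells, with 200 nM NKH477 raising cAMP and 0.1 mM Ro20-1724 blocking its breakdown.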

[20] = molecular target: Beta-2 adrenergic receptor (Homo sapiens) (UniProt P07550); assay: Adrenergic beta2 receptor (ADRB2) small molecule agonists, cell-based qHTS assay (AID 1963593);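 note: CHO cells stably overexpressing human ADRB2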
Method in brief: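 CHO cells stably over-expressing ADRB2 were plated overnight at 37C, then dosed with compounds plus a stimulation mix containing 100uM IBMX and 25uM Ro-20-1724 for 0.5hr at room temperature. cAMP was measured by HTRF competition, 1hr.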

Measured: Potency

CC/C=C\CCCCO
not listed: [20]
inactive: all other assays above

CCO[Si](CCCCl)(OCC)OCC
not listed: [11] | [13]
inactive: all other assays above

O=C(O)/C=C/c1ccc(/C=C/C(=O)O)cc1
not listed: [10] | [19] | [20]
inactive: all other assays above

CC(C=O)Cc1ccc(C(C)C)cc1 (centres undefined)
not listed: [18] | [20]
inactive: all other assays above

CCCOc1ccccc1-c1nc2n[nH]nc2c(=O)[nH]1
inactive: [1] | [2] | [3] | [4] | [5] | [6] | [7] | [8] | [9] | [10] | [17]

CCCCC(CC)COC(=O)c1ccccc1O (centres undefined)
not listed: [20]
inactive: all other assays above

CCC(CC)(CC(=O)Nc1cccc(/C=C/c2nc(C3CCC3)cs2)c1)C(=O)O
not listed: [15] | [16] | [18] | [20]
inactive: all other assays above

N#Cc1ccc(C(=O)O)cc1
not listed: [16] | [20]
inactive: all other assays above

ON=C1CCCC1
not listed: [12] | [14] | [20]
inactive: all other assays above

O=C1[C@H](CC[C@H](O)c2ccc(F)cc2)[C@@H](c2ccc(O)cc2)N1c1ccc(F)cc1
not listed: [17] | [20]
inactive: all other assays above

CCCCOC(=O)C(C)O (centres undefined)
not listed: [13]
inactive: all other assays above

CCCCCCCCCCCCCCCCCCN(C)C
not listed: [11] | [12] | [15] | [20]
inactive: all other assays above

BrCCCCCBr
not listed: [20]
inactive: all other assays above

CN(C)C(=O)CNC(=O)Cc1ccccc1
not listed: [11]
inactive: all other assays above
